The text below walks through data of PubChem BioAssay AID504339 (National Center for Advancing Translational Sciences (NCATS), 2011).

Structures are written as SMILES. Hit rate of the full screen: of about 390,000 compounds, about 17,000 (4.4%) were called active. Entries that show only a call come without a potency. Roughly 8% stayed inconclusive and do not appear here. Calls follow the shape of the dose curve; as a rule, active = well fitted inhibition curve with a large enough effect; inconclusive = small, poorly fitted or top-dose-only effect; inactive = no such curve, though single readings can be large or run the other way. For the sample, actives were picked, then their nearest neighbours and some compounds at random.
Potency is read from the fitted curve at half-maximal effect.

Chain of Lysine-specific demethylase 4A (Homo sapiens) (O75164 whole entry, looked up, the tested form may be a part): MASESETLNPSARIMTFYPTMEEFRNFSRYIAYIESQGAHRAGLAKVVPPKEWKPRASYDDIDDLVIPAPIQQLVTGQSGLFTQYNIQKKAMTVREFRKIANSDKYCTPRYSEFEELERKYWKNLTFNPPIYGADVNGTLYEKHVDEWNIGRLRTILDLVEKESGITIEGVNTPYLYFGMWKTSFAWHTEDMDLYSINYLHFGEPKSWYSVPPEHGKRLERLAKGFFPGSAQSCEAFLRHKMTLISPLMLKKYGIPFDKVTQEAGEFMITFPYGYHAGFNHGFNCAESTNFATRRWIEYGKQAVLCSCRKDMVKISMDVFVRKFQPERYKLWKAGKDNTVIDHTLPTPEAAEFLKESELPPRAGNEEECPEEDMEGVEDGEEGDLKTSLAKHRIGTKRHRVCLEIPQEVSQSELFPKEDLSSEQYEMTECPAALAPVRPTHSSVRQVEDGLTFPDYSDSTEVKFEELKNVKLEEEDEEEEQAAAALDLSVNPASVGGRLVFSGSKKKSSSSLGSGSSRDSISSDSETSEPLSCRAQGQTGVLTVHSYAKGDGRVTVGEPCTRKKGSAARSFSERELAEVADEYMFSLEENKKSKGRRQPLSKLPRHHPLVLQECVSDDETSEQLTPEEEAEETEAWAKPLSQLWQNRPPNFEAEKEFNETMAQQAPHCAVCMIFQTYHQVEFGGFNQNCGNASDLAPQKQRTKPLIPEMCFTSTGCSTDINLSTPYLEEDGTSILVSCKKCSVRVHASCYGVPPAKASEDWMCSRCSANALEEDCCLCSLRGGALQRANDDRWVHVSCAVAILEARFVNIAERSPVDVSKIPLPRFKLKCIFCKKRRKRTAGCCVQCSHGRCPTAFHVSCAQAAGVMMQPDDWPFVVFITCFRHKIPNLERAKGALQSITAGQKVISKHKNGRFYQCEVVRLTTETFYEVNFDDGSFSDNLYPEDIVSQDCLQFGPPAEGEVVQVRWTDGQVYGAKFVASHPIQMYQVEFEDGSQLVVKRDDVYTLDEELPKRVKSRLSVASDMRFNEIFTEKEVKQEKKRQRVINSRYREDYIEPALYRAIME

The test concerns the target Lysine-specific demethylase 4A (Homo sapiens) (UniProt O75164). Description: qHTS Assay for Inhibitors of JMJD2A-Tudor Domain. Also: nearly all actives have a fitted effect of over 50% in size. To be noted: AlphaScreen JMJD2A-Tudor / H3K4me3 peptide binding; series mostly up to 114 µM. Background: In qHTS, concentration-response curves come from the screen itself.
`c1ccc(C2CNCc3c2ccc2ccccc32)cc1` (centres undefined): the Potency entry was “inactive”. Take `CCCn1c2ccccc2c2cnn(CC(=O)N3CCCC(C(=O)OCC)C3)c(=O)c21` (centres undefined): the Potency was 79.4 µM (active).

Take `O=C(c1ccco1)N(Cc1cccs1)c1ccc(O)cc1`: the Potency result was “inactive”. Under `O=C(Nc1ccccc1)N1CCC(C(=O)N2CCN(Cc3ccccc3)CC2)CC1` stands “inactive”; under `Cc1ccnc(-n2sc3ccccc3c2=O)n1`, 6.31 µM (active); under `Cc1ccc(C)c(N2CCN(c3ccc4cc(S(=O)(=O)N5CCC(C)CC5)ccc4n3)CC2)c1`, “inactive”. `COc1ccccc1CNC(=O)c1ccccc1NC(=O)c1nsc2ccccc12`: the Potency result was “inactive”. As for `COc1cccc(CC(=O)OCC(=O)NCc2ccc3c(c2)OCO3)c1`, the Potency result is “inactive”. With `COc1ccc(NC(=O)c2cnc(Nc3ccc(C)c(Cl)c3)c3ccccc23)cc1OC`, the Potency entry was “inactive”. `O=C(CN1CCSCC1)N/N=C/c1ccc(F)cc1`: the Potency was 3.16 µM (active). In the case of `Cn1c(SCc2ccc(F)cc2)nnc1-c1ccncc1`, the Potency result was “inactive”.

For the molecule `CC(C)Cn1c(-c2ccc(S(=O)(=O)N3CCOCC3)cc2)csc1=Nc1cc(Cl)ccc1Cl`, the Potency entry was “inactive”. With `CCOc1cc2[nH]c(=S)n(CCCN3CCCC3=O)c(=O)c2cc1OCC`, the Potency was 22.4 µM (active). Regarding `O=C(O)c1cccc(N=NN2CCCCCC2)c1`, the Potency entry is “inactive”. Take `COc1ccccc1/C=C/C=N/NC(=O)CN1CCN(Cc2ccccc2)CC1`: the Potency result was “inactive”. Consider `CCCC(=O)Nc1cc(C(=O)NCc2ccc(OC)cc2)ccc1S(=O)(=O)c1ccc(Cl)cc1`, for which the Potency result was “inactive”. In the case of `CC(=O)Nc1ccc(NC(=O)CS(=O)(=O)c2cn(CC(=O)N3CCCCC3)c3ccccc23)cc1`, the Potency result was “inactive”.

For `CCN1CCN(c2ncnc3c2cnn3-c2ccc(C)c(C)c2)CC1`, the Potency entry is “inactive”. To `COc1cc(NC(=O)CCn2nc(C)cc2C)cc(OC)c1OC` belongs “inactive”. As to `O=C(NCc1ccc2c(c1)CCN2C(=O)c1ccccc1)c1ccccc1`, the Potency result is “inactive”. To `C#CCOCCOCCOCCNc1nc(N2CCOCC2)nc(N2CCN(C(=O)[C@H](Cc3ccc(O)cc3)n3cc(CCO)nn3)CC2)n1` belongs “inactive”; to `O=C(NCC1CCN(Cc2ccccc2Cl)CC1)Nc1cccc(Cl)c1`, “inactive”. As to `CCSc1ncc(Cl)c(C(=O)Nc2c(C(=O)c3ccccc3)oc3ccccc23)n1`, the Potency entry is “inactive”. `CN1CCN(CC(O)COCc2ccc3c(c2)OCO3)CC1` (centres undefined): the Potency result was “inactive”. Regarding `CCOc1ccccc1NC(=O)CCS(=O)(=O)c1cccc2nsnc12`, the Potency entry was “inactive”. `CNC(=O)N1c2ccccc2C=Cc2ccccc21`: the Potency result was “inactive”.

With `Cc1ccc(CN(C(=O)c2ccccc2[N+](=O)[O-])c2ccccn2)cc1`, the Potency entry is “inactive”. As for `COc1ccccc1CN1CCCC(N2CCN(c3ccc(F)cc3)CC2)C1` (centres undefined), the Potency result was “inactive”. In the case of `CC1CCN(S(=O)(=O)c2nnc(NC(=O)COc3ccccc3F)s2)CC1`, the Potency entry is “inactive”. Under `Cn1c(SCC(=O)N2CCCc3ccccc32)ncc(C(=O)Nc2ccc(F)cc2)c1=O` stands “inactive”; under `CC(O)c1ccc(OCCN(C)c2ccccn2)cc1` (centres undefined), “inactive”. For the molecule `Cc1cccc(NC(=O)c2nnn(CC(=O)Nc3ccc(C(C)C)cc3)c2N)c1C`, the Potency entry was “inactive”. As for `CCOc1ccc(S(=O)(=O)N2CCCCCC2)c2ccccc12`, the Potency entry is “inactive”. Under `CCCN(CCC)C(=O)C1CCCN(c2ncnc3c2nc2n3CCCCC2)C1` (centres undefined) stands “inactive”.

On to `Cc1c(NC(=O)CCCOc2ccccc2)cccc1[N+](=O)[O-]`, for which the Potency entry is “inactive”. Consider `CC(=O)N1CCN(CC(=O)Nc2ccc(C)c(F)c2)CC1`, for which the Potency was 17.8 µM (active).

As to `Cc1c(Br)c([N+](=O)[O-])nn1CC(=O)N1CCN(Cc2ccccc2)CC1`, the Potency result was “inactive”. Regarding `Cc1ccc2c(Cl)c(C(=O)NCCCn3ccnc3)sc2c1`, the Potency result was “inactive”. Turning to `O=C1CC[C@@H]2CC3(C[C@@H]4CCN1[C@H]24)Nc1cc([N+](=O)[O-])ccc1NC3=NC1CCCCC1` (some centres undefined), the Potency entry was “inactive”. Consider `Cc1ccc(S(=O)(=O)N2CCC(C(=O)N3CCCCCCC3)CC2)cc1`, for which the Potency entry is “inactive”. For the molecule `Oc1cccc(/C=N/Nc2ccc(Cl)nn2)c1O`, the Potency was 63.1 µM (active). Take `CCOc1ncccc1C(=O)NNC(=O)c1cccc(S(=O)(=O)Nc2ccccc2OC)c1`: the Potency result is “inactive”. As to `CC(=O)N1CC[n+]2c(-c3ccc([N+](=O)[O-])cc3)csc21`, the Potency was 7.94 µM (active). Under `O=C(CN1C(=O)/C(=C/c2ccccc2F)Sc2ccccc21)NCc1cccnc1` stands 89.1 µM (active).

On to `O=C(c1ccc(Cl)cc1)n1nc(-c2cccnc2)nc1NCc1ccc(F)cc1`, for which the Potency result is “inactive”. In the case of `Cc1cc(C(=O)OCC(=O)Nc2nnc(C(C)C)s2)c2ccccc2n1`, the Potency entry was “inactive”. Regarding `Cc1ccc(C(=O)CSc2nc(-c3ccccc3)nc3c2CCCC3)c(C)c1`, the Potency entry is “inactive”. For `Cn1c(SCC(=O)N2CCCC2)nnc1-c1ccc2c(c1)OCO2`, the Potency entry was “inactive”.

`O=C(Cn1nc(C(F)(F)F)c2c1CCCC2)Nc1ccc(Cl)cc1`: the Potency result was “inactive”. In the case of `Cn1c(SCC(=O)C(C)(C)C)nnc1-c1ccccn1`, the Potency entry is “inactive”.

For the molecule `Cc1ccc(NC(=O)COC(=O)CCc2nc3ccccc3n2-c2ccccc2)c(C)c1`, the Potency entry was “inactive”. `O=C(Cc1nn[nH]n1)NCCC1=CCCCC1`: the Potency is 50.1 µM (active). Take `CCN(CC)C(=O)CCC(=O)Nc1ccc(C(=O)OC)cc1`: the Potency entry is “inactive”. As to `COc1ccc(CCNC(=O)Cn2c(=O)n(-c3ccccc3)c(=O)c3c(C)c(C)sc32)cc1OC`, the Potency entry was “inactive”.

On to `CN(C)CCCn1c(-c2ccc(Cl)cc2)csc1=Nc1ccccc1`, for which the Potency was 39.8 µM (active). In the case of `OCc1ccc(OCCCOc2cccc3cccnc23)cc1`, the Potency result was “inactive”. In the case of `CCOC(=O)c1ccc(NC(=O)CSc2nc3c([nH]c4ccccc43)c(=O)n2C)cc1`, the Potency entry was “inactive”. As for `CC(Sc1nnc(COc2ccccc2)n1-c1ccccc1)C(=O)O` (centres undefined), the Potency result is “inactive”. To `COc1ccc(OC)c(-n2c(-c3ccn[nH]3)n[nH]c2=S)c1` belongs 50.1 µM (active). Consider `C#CCOCCOCCOCCNc1nc(N2CCN(C(=O)C(Cc3ccc(O)cc3)n3cc(C(N)CC(C)C)nn3)CC2)nc(N2CCN(C(=O)C(Cc3ccc(O)cc3)n3cc(C(N)C(C)CC)nn3)CC2)n1` (centres undefined), for which the Potency was 50.1 µM (active). For `O=C(NCC(c1ccco1)S(=O)(=O)c1cccs1)c1ccc(F)cc1` (centres undefined), the Potency result is “inactive”. With `Brc1ccccc1C1Nc2cccc3cccc(c23)N1`, the Potency was 50.1 µM (active).

As to `CCCS(=O)(=O)Nc1cccc(-c2cn3ccsc3n2)c1`, the Potency entry was “inactive”. Regarding `NCC(=O)c1cccc2ccc[n+]([O-])c12`, the Potency result was “inactive”.
